Earlier results on 14 molecules are cited in PubChem BioAssay AID977611.

The nature of the series: PubChem AID 977611. Particulars: PDB protein-ligand complexes, literature Kd.

Hit rate of the full screen: of about 3,900 compounds, about 3,900 (100%) were called active. No cut-off is given here; in the data, nearly all actives have Kd up to about 4200 µM. The set was probably picked from earlier hits. Some of the results follow. Where a SMILES comes first, the peptide text is derived from it. Non-standard residues stand in square brackets, D forms with d. Square brackets hold non-standard residues; d marks the D form. Residues, ends and D or L forms follow the SMILES beside them. Peptide text beside a SMILES is read from it. [ ]: non-standard residue; d: D form. Thr(P(OH)3+) = C[C@@H](O[P+](O)(O)O)[C@H](N)C(=O)O; Lys(Me3) = C[N+](C)(C)CCCC[C@H](N)C(=O)O; Orn(CH(NH2)2) = NC(N)NCCC[C@H](N)C(=O)O; Lys(Me2) = CN(C)CCCC[C@H](N)C(=O)O

On to `NS(=O)(=O)c1ccc(CNc2ncnc(NCc3ccccc3)c2[N+](=O)[O-])cc1`, for which the Kd (protein: human carbonic anhydrase II, PDB entry 3mhm) was 100 nM (active). Take `CC(C)[C@H](NC(=O)[C@H](CCCC[N+](C)(C)C)NC(=O)[C@H](CO)NC(=O)[C@H](CCCN=C(N)N)NC(=O)[C@H](C)NC(=O)[C@H](C)NC(=O)[C@@H](N)CCCN=C(N)N)C(=O)O` (tested in a mixture with another compound) (H-RAARS[Lys(Me3)]V-OH): where the note is “protein: Chromodomain-helicase-DNA-binding protein 1 CHD1, PDB entry 4nw2”, the dissociation constant Kd was 29000 nM (active).

As to `CC(C)[C@H](NC(=O)[C@H](CCCCN(C)C)NC(=O)[C@H](CO)NC(=O)[C@H](CCCN=C(N)N)NC(=O)[C@H](C)NC(=O)[C@@H](NC(=O)[C@@H](N)CCCN=C(N)N)[C@@H](C)O)C(=O)O` (H-RTARS[Lys(Me2)]V-OH), the dissociation constant Kd (protein: Chromodomain-helicase-DNA-binding protein 1 CHD1, PDB entry 4o42) is 22000 nM (active). In the case of `CC[C@H](C)[C@H](NC(=O)[C@@H](N)CC(N)=O)C(=O)N[C@H](C(=O)N[C@@H](CCC(N)=O)C(=O)N1CCC[C@H]1C(=O)N[C@H](C(=O)N[C@@H](CCC(N)=O)C(=O)N[C@@H](CCC(N)=O)C(=O)N[C@@H](CO)C(=O)N[C@H](C(=O)O)[C@@H](C)O)[C@@H](C)O)[C@@H](C)O[P+](O)(O)O` (H-NI[Thr(P(OH)3+)]QPTQQST-OH), for the setting “protein: Rad53 FHA1 domain, PDB entry 2jqi”, the dissociation constant Kd was 10000 nM (active). Take `CC[C@H](C)[C@H](NC(=O)[C@@H](N)CC(N)=O)C(=O)N[C@H](C(=O)N[C@@H](CCC(N)=O)C(=O)N1CCC[C@H]1C(=O)N[C@H](C(=O)N[C@@H](CCC(N)=O)C(=O)N[C@@H](CCC(N)=O)C(=O)N[C@@H](CO)C(=O)N[C@H](C(=O)O)[C@@H](C)O)[C@@H](C)O[P+](O)(O)O)[C@@H](C)O[P+](O)(O)O` (H-NI[Thr(P(OH)3+)]QP[Thr(P(OH)3+)]QQST-OH): the Kd (protein: the yeast Dun1 FHA domain, PDB entry 2jql) was 300 nM (active). `Cn1c[n+]([C@@H]2O[C@H](CO[P+](O)(O)O[P+](O)(O)O)[C@@H](O)[C@H]2O)c2c1C(=O)NC(N)N2` (stereo not given in full): the dissociation constant (Kd) (protein: rRNA N-glycosidase, PDB entry 4emf) is 83.9 nM (active). On to `Cn1c[n+]([C@@H]2O[C@H](CO[P+](O)(O)O[P+](O)(O)O[P+](O)(O)O)[C@@H](O)[C@H]2O)c2c1C(=O)NC(N)N2` (stereo not given in full), for which the dissociation constant Kd (protein: rRNA N-glycosidase, PDB entry 4emr) is 32.1 nM (active). Consider `C[C@H]1COCCN1C[C@H]1CN(S(=O)(=O)c2cccs2)CCN1c1ccc([C@@](C)(O)C(F)(F)F)cc1`, for which the Kd (protein: Glucokinase regulatory protein, PDB entry 4ly9) was 7 nM (active). Take `COC(=O)c1cc(Nc2ncnc3[nH]ccc23)ccc1Br`: the dissociation constant (Kd) (protein: TAU-TUBULIN KINASE 1, PDB entry 4btm) is 4100 nM (active). For the molecule `CC[C@H](C)[C@H](NC(=O)[C@H](CC(C)C)NC(=O)[C@H](CCCNC(N)N)NC(=O)[C@@H](N)CC(N)=O)C(=O)N[C@@H](CC(C)C)C(=O)O` (H-N[Orn(CH(NH2)2)]LIL-OH), the Kd (protein: Chaperone protein DnaK, PDB entry 4ezy) is 2260 nM (active). Turning to `CC[C@H](C)[C@H](NC(=O)[C@H](CC(N)=O)NC(=O)[C@H](CCSC)NC(=O)[C@@H](N)CCCNC(N)N)C(=O)N[C@@H](CCC(N)=O)C(=O)N[C@@H](CCSC)C(=O)N[C@@H](CC(C)C)C(=O)N[C@@H](CC(C)C)C(=O)N[C@@H](CCC(=O)O)C(=O)N[C@@H](C)C(=O)N[C@@H](C)C(=O)N[C@@H](CC(=O)O)C(=O)N[C@@H](Cc1ccc(O)cc1)C(=O)N[C@@H](CC(C)C)C(=O)N[C@@H](CCC(=O)O)C(=O)N[C@@H](CCCNC(N)N)C(=O)O` (H-[Orn(CH(NH2)2)]MNIQMLLEAADYLE[Orn(CH(NH2)2)]-OH), the Kd runs as follows: (protein: mammalian Sin3A PAH2 domain, PDB entry 1g1e) 29 nM (active); (protein: mammalian mSin3A (mSin3A) PAH2 domain, PDB entry 1s5q) 5200 nM (active). Take `CC[C@H](C)[C@H](NC(=O)[C@H](C)NC(=O)[C@H](CCC(=O)O)NC(=O)[C@H](CCCNC(N)N)NC(=O)[C@H](CC(C)C)NC(=O)[C@H](Cc1ccc(O)cc1)NC(=O)[C@H](CCCNC(N)N)NC(=O)[C@H](CC(=O)O)NC(=O)[C@H](CC(=O)O)NC(=O)[C@@H](N)CC(=O)O)C(=O)N[C@@H](CCC(N)=O)C(=O)N[C@@H](CCC(=O)O)C(=O)N[C@@H](Cc1ccc(O)cc1)C(=O)N[C@@H](CC(=O)O)C(=O)N[C@@H](CC(N)=O)C(=O)N[C@H](C(=O)N[C@@H](C)C(=O)N[C@@H](CCCCN)C(=O)O)[C@@H](C)CC` (H-DDD[Orn(CH(NH2)2)]YL[Orn(CH(NH2)2)]EAIQEYDNIAK-OH): the dissociation constant (Kd) (protein: N terminal domain of Harmonin, PDB entry 2kbr) was 25400 nM (active).

Turning to `CC[C@H](C)[C@H](NC(=O)[C@@H](N)CCCNC(N)N)C(=O)N[C@@H](CCC(N)=O)C(=O)N[C@@H](CCCNC(N)N)C(=O)N[C@@H](CC(N)=O)C(=O)N[C@@H](CCCCN)C(=O)N[C@@H](C)C(=O)N[C@@H](C)C(=O)N[C@@H](C)C(=O)N[C@@H](CC(C)C)C(=O)N[C@@H](CC(C)C)C(=O)N[C@@H](CCCNC(N)N)C(=O)N[C@@H](CC(C)C)C(=O)N[C@@H](C)C(=O)N[C@@H](C)C(=O)N[C@@H](CCCNC(N)N)C(=O)O` (H-[Orn(CH(NH2)2)]IQ[Orn(CH(NH2)2)]NKAAALL[Orn(CH(NH2)2)]LAA[Orn(CH(NH2)2)]-OH), the equilibrium dissociation constant (Kd) (protein: RPA32(C-terminal domain of Replication protein A,172-270), PDB entry 1dpu) is 1000 nM (active). Turning to H-EDMYRAADEIAKE-OH, the dissociation constant Kd (protein: E3 ubiquitin-protein ligase RNF31 HOIP 5-180, PDB entry 4oyk) was 180 nM (active).
